Drawing on PubChem BioAssay (Tox21), this text covers Potency for 16 compounds.

In experiment [1] the target is Acetylcholinesterase (Homo sapiens) (UniProt P22303). Briefly: Acetylcholinesterase (AChE) small molecule antagonists: colormetric cell-based qHTS assay (AID 1347395; calls by dose curve; note: nearly all actives have a fitted effect of over 30% in size; note: potency is the fitted concentration of half-maximal effect). In short, it runs like this: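 Cells (SH-SY5Y, 2,000 per well) are seeded and left overnight at 37 C. Compound is added for 30 min, then DTNB and acetylthiocholine for a further 90 min at 37 C before absorbance-based thiocholine detection.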
For orientation: qHTS replaces the single test concentration by a dilution series.

Experiment [2] shares this target. Briefly: Acetylcholinesterase (AChE) small molecule antagonists: enzyme-based qHTS assay (AID 1347397; calls by dose curve; note: nearly all actives have a fitted effect of over 55% in size). The conditions noted are these: Potency: AChE enzyme activity inhibition. In short, it runs like this:
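Recombinant human AChE (50 mU/mL) preincubated with compound 30 min at room temperature; acetylthiocholine plus DTNB then added, and thiocholine formation read colorimetrically after 10 min at room temperature. DMSO served as vehicle control.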

For experiment [3] the target is unchanged. Briefly: Acetylcholinesterase (AChE) small molecule antagonists: fluorescence cell-based qHTS assay (AID 1347398; calls by dose curve; note: nearly all actives have a fitted effect of over 50% in size). The conditions noted are these: Potency: AChE activity. The method, boiled down: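 SH-SY5Y cells (2000/well), attached overnight, incubated with compound 30 min at 37 C. Acetylthiocholine plus Thiolite Green then added for 40 min at room temperature. Thiocholine fluorescence (Ex/Em 490/520 nm) reports cellular AChE activity.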

For experiment [4] the target is unchanged. Briefly: Acetylcholinesterase (AChE) small molecule antagonists: enzyme-based qHTS assay with human liver microsomes (AID 1347399; calls by dose curve; note: nearly all actives have a fitted effect of over 60% in size). The conditions noted are these: Potency: qHTS inhibition. The method, boiled down:
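Recombinant human AChE (50 mU/mL in the enzyme mix) and human liver microsomes (0.25 mg/mL final) were preincubated with compound and NADPH (0.25 mg/mL final) for 30 min at 37 C. Acetylthiocholine/DTNB was then added; thiocholine was read colorimetrically after 10 min at room temperature.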

Experiment [5] has as its target Cytochrome P450 2D6 (Homo sapiens) (UniProt P10635). Briefly: Cytochrome P450 Family 2 Subfamily D Member 6 (CYP2D6) small molecule antagonists: luciferase reporter qHTS assay (AID 1671196). Note: nearly all actives have a fitted effect of over 50% in size. Note: potency is the fitted concentration of half-maximal effect. The method, boiled down: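 Inhibition of CYP2D6 was gauged by loss of luminescence, since light produced tracks the luciferin generated from a proluciferin substrate. A 10 min room-temperature preincubation preceded 1 h NADPH-supported turnover.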

Experiment [6] addresses Cytochrome P450 2C19 (Homo sapiens) (UniProt P33261). Briefly: Cytochrome P450 Family 2 Subfamily C Member 19 (CYP2C19) small molecule antagonists: luciferase reporter qHTS assay (AID 1671197). Note: nearly all actives have a fitted effect of over 65% in size. Note: potency is the fitted concentration of half-maximal effect. The method, boiled down:
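Compounds were tested on CYP2C19 activity via proluciferin conversion to luciferin. The 37C, 1 h reaction followed NADPH addition; detection reagent stopped it.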
Background: Reporter assays use an easily measured gene product as a stand-in for the process of interest.

Experiment [7] addresses Cytochrome P450 2C9 (Homo sapiens) (UniProt P11712). Briefly: Cytochrome P450 Family 2 Subfamily C Member 9 (CYP2C9) small molecule antagonists: luciferase reporter qHTS assay (AID 1671198). Note: nearly all actives have a fitted effect of over 50% in size. Note: potency is the fitted concentration of half-maximal effect. The method, boiled down: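 P450-Glo proluciferin substrate with CYP2C9 enzyme; 10 min RT preincubation, then NADPH regeneration 1 h at 37C; luciferin detection reagent 20 min RT, luminescence in relative luminescence units.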

Experiment [8] concerns the target Cytochrome P450 1A2 (Homo sapiens) (UniProt P05177). Briefly: Cytochrome P450 Family 1 Subfamily A Member 2 (CYP1A2) small molecule antagonists: luciferase reporter qHTS assay (AID 1671199). Note: nearly all actives have a fitted effect of over 50% in size. Note: potency is the fitted concentration of half-maximal effect. The method, boiled down: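 Signal from luciferin formed by CYP1A2 from a proluciferin substrate is read as luminescence, expressed in relative luminescence units. Compounds sit with enzyme 10 min, NADPH-driven reaction runs 1 h, all at room temperature.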

The target of experiment [9] is Voltage-gated inwardly rectifying potassium channel KCNH2 (Homo sapiens) (UniProt Q12809). Briefly: Human Ether-a-go-go-Related Gene (hERG) channel small molecule antagonists: fluorescence cell-based qHTS assay (AID 1671200). The method, boiled down: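 Fluorescence at 540 nm emission (480 nm excitation) was recorded kinetically for 2 min at 1-second intervals once the thallium-containing stimulus reached cells previously loaded with FluxOR II dye.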

Experiment [10] deals with Cytochrome P450 3A4 (Homo sapiens) (UniProt P08684). Briefly: Cytochrome P450 Family 3 Subfamily A Member 4 (CYP3A4) small molecule antagonists: luciferase reporter qHTS assay (AID 1671201). Note: nearly all actives have a fitted effect of over 50% in size. Note: potency is the fitted concentration of half-maximal effect. The method, boiled down: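 qHTS, 1536-well. CYP3A4 + proluciferin substrate, cpd 10 min RT → NADPH regen 1 h RT → detection reagent 20 min → luminescence (RLU). Ketoconazole positive control.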

Structures are written as SMILES. Where “and” joins values, the source holds several entries; their conditions need not be identical. Identical values can stand only once. Records with an inconclusive call do not appear. Where a structure was tested more than once in an assay, its records may differ in their call. Calls of active or inactive are those of the source. Unless noted, calls come from the whole dose curve; as a rule, active = well fitted curve in the direction sought with a large enough effect in the repeat runs; inconclusive = weak or mixed curves; inactive = no such curve, though single readings can be large; an effect the other way counts as inactive or inconclusive.

Chain of Cytochrome P450 2D6 (Homo sapiens) (P10635 whole entry, looked up): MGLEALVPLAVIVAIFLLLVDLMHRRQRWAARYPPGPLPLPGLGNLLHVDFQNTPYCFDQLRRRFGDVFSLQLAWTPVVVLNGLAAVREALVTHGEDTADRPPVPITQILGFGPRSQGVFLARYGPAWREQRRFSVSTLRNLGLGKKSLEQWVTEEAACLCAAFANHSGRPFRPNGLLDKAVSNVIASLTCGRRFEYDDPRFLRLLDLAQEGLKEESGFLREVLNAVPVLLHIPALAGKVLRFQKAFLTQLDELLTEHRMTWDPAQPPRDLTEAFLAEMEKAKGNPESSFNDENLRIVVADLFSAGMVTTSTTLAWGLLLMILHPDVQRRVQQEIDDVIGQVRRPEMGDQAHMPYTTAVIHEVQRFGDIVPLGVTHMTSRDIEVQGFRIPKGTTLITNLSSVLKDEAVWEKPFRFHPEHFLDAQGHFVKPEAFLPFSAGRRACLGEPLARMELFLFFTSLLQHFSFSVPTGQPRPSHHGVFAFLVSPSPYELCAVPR
Chain of Voltage-gated inwardly rectifying potassium channel KCNH2 (Homo sapiens) (Q12809 whole entry, looked up): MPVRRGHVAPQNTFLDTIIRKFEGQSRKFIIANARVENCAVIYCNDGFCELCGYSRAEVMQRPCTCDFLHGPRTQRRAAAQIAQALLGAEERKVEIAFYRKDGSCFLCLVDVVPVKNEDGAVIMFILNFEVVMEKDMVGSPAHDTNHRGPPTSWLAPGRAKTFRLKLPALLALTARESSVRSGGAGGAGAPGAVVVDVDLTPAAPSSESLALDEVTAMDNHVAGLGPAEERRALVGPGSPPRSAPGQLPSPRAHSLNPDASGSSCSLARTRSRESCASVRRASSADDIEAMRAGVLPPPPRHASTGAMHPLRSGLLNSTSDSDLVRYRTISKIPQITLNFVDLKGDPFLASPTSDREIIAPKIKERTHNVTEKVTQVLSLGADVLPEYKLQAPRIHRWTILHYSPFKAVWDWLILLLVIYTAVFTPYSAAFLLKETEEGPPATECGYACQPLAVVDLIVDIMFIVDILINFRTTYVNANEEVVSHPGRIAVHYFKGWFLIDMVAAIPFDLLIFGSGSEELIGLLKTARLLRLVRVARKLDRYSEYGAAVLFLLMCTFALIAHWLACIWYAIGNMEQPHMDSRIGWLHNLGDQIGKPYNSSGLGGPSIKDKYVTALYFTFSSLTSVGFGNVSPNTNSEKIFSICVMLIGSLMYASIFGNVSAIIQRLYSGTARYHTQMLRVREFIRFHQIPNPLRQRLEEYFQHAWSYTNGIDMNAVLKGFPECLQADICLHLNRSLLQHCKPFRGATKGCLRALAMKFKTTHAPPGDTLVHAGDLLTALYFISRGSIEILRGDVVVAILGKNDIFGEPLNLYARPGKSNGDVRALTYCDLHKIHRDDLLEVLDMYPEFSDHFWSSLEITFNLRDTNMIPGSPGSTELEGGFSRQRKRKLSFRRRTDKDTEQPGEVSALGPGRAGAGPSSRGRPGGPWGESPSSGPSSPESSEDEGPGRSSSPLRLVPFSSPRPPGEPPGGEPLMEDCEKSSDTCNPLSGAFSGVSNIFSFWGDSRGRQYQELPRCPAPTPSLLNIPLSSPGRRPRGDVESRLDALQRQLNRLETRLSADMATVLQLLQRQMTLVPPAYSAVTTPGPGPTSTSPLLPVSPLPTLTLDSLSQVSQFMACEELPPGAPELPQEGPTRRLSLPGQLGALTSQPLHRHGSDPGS
Chain of Cytochrome P450 2C9 (Homo sapiens) (P11712 whole entry, looked up): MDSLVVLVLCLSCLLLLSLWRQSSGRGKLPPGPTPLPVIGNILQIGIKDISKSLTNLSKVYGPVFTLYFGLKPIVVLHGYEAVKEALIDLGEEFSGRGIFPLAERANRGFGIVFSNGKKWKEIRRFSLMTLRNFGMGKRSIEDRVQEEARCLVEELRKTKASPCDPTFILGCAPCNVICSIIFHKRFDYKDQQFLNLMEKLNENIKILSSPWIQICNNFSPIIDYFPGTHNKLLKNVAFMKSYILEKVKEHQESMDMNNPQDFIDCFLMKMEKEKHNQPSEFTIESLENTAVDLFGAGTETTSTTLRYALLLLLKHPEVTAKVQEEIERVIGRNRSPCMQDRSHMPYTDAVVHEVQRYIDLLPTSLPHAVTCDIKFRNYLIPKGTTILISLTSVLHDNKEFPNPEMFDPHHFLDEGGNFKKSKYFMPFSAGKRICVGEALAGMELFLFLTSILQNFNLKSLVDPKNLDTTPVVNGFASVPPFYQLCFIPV
Chain of Cytochrome P450 2C19 (Homo sapiens) (P33261 whole entry, looked up): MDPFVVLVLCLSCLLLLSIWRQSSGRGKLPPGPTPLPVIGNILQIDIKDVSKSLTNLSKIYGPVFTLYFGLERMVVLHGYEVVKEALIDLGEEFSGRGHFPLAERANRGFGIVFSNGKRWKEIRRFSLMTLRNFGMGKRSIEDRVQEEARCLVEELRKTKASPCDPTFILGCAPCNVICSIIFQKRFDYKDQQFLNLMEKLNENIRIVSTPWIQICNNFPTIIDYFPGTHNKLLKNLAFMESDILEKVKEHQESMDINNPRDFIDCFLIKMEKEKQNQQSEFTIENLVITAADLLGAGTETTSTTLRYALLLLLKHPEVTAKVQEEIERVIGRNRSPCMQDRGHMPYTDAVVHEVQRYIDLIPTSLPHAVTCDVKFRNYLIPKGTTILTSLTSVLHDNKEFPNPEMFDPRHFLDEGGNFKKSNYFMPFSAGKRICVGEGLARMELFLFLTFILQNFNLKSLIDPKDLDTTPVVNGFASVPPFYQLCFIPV
Chain of Cytochrome P450 1A2 (Homo sapiens) (P05177 whole entry, looked up): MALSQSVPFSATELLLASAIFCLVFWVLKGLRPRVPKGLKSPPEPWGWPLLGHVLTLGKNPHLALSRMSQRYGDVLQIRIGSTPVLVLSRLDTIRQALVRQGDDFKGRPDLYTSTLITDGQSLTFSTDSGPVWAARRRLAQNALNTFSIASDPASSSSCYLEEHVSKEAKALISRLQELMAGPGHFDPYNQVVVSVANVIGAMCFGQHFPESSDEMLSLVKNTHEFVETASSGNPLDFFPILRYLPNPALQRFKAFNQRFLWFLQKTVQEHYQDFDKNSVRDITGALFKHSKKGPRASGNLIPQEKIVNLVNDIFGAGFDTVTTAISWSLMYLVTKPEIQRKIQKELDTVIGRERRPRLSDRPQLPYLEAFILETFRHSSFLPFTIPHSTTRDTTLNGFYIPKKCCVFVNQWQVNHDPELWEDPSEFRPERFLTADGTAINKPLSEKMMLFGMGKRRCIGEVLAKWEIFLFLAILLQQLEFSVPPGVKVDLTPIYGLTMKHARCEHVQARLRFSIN
Chain of Acetylcholinesterase (Homo sapiens) (P22303 whole entry, looked up): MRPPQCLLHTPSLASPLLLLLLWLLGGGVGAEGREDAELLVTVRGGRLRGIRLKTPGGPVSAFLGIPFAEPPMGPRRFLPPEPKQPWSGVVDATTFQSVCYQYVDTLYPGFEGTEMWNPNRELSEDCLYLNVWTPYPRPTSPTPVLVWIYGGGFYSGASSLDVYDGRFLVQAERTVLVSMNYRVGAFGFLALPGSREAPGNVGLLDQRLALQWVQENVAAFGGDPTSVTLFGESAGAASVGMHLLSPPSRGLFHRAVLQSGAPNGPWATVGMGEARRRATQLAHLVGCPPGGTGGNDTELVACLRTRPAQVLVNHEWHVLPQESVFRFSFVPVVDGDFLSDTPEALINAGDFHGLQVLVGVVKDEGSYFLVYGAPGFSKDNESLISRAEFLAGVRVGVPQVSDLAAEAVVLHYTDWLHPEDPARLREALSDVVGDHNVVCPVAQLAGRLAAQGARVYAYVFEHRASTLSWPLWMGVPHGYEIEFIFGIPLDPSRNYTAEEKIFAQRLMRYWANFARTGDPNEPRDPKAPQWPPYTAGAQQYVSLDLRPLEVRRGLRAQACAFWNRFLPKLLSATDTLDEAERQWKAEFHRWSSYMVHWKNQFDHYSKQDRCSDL
Chain of Cytochrome P450 3A4 (Homo sapiens) (P08684 whole entry, looked up): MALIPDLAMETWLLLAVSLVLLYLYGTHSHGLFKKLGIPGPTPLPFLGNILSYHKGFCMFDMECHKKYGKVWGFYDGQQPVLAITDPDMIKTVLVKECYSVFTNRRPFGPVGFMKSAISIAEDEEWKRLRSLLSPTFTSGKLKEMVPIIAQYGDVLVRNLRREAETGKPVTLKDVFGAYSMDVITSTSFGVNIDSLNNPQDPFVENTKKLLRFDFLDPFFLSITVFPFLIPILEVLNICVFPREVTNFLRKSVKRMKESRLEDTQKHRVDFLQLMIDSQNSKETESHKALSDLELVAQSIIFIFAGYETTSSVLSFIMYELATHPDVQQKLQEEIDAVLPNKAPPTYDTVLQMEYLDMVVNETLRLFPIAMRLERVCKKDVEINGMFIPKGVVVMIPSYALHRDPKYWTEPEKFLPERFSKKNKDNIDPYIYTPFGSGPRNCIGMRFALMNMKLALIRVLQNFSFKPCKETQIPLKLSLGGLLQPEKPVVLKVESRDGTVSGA

`O=C(Nc1ccc(Br)cc1)c1cc(Br)cc(Br)c1O`: the Potency entry in experiment [1], in [2], in experiment [3], in experiment [4] and in experiment [6] was “inactive” throughout. Besides, the Potency in [5] was 79.6 µM (active) and inactive; in experiment [7] it was 35.5 µM (active) and 17.8 µM (active) and 15.5 µM (active); in experiment [8], 2.82 µM (active) and 35.6 µM (active) and 17.4 µM (active).

Take `Cc1c(COC(=O)[C@@H]2[C@H](/C=C(\Cl)C(F)(F)F)C2(C)C)cccc1-c1ccccc1`: the Potency result in [1], in experiment [2], in experiment [3], in experiment [4], in experiment [5] and in experiment [8] was “inactive” each time. The Potency result in [9] and in experiment [10] was “inactive” in each case. In addition, the Potency in [6] was 7.79 µM (active) and 8.91 µM (active); in experiment [7] it was 19.6 µM (active) and 11.2 µM (active).

With `CCC(C)c1cc([N+](=O)[O-])cc([N+](=O)[O-])c1O` (stereo not given), the Potency result in experiment [1], in experiment [2], in experiment [3], in experiment [4], in experiment [5] and in experiment [7] was “inactive” each time. The Potency result in experiment [9] and in experiment [10] was “inactive” throughout. Also, the Potency entry in experiment [6] was “inactive and 79.6 µM (active)”; in experiment [8], “inactive and 63.3 µM (active)”.

Take `c1cc(OCC2CO2)ccc1Cc1ccc(OCC2CO2)cc1` (stereo not given): the Potency entry in experiment [1], in experiment [2], in experiment [3], in [4] and in experiment [9] was “inactive” each time. In addition, the Potency in experiment [5] is 16 µM (active) and 28.3 µM (active); in experiment [6] it was 8 µM (active) and 7.96 µM (active); in [7], 35.7 µM (active) and 28.3 µM (active); in experiment [8] it was 71 µM (active).

For `Cc1ccc(N)c(N)c1`, the Potency entry in [1], in experiment [2], in experiment [3], in experiment [4] and in [9] was “inactive” in each case. For the same compound, the Potency is 3.57 µM (active) and 17.8 µM (active) in experiment [5]; 17.9 µM (active) and 31.7 µM (active) in experiment [6]; 35.7 µM (active) and 20 µM (active) in [7]; 5.66 µM (active) and 20 µM (active) in experiment [8]; 31.8 µM (active) and 31.7 µM (active) in [10].

Take `Oc1ccc(-c2ccccc2)cc1`: the Potency entry in experiment [1], in [2], in experiment [3], in experiment [4] and in [10] was “inactive” each time. The Potency in [5] was 31.3 µM (active); in experiment [6] it was 35.1 µM (active) and 35.6 µM (active); in [7] it was 39.4 µM (active); in [8], 11.1 µM (active) and 11.2 µM (active).

Regarding `NNC(=S)NN`, the Potency result in [1], in experiment [2], in experiment [3], in [4] and in experiment [9] was “inactive” in each case. Further, the Potency is 65 µM (active) in [5]; 32.6 µM (active) and 39.9 µM (active) in experiment [6]; 65 µM (active) in [7]; 41 µM (active) and 31.7 µM (active) in experiment [8].

With `O=C1C=CC(=O)C=C1`, the Potency entry in [1], in [2], in experiment [3], in [4], in experiment [5] and in experiment [6] was “inactive” throughout. In addition, the Potency entry in experiment [7], in experiment [9] and in experiment [10] was “inactive” each time. Also, in experiment [8], the Potency is 40.1 µM (active).

As for `COP(=O)(OC)OC`, the Potency entry in [1], in experiment [2], in experiment [3], in experiment [4], in experiment [5] and in experiment [9] was “inactive” in each case. Further, the Potency was 9.01 µM (active) and inactive in experiment [6]; 32 µM (active) and inactive in experiment [7]; 35.9 µM (active) and inactive in experiment [8]; 16 µM (active) and inactive in experiment [10].

For `CC(C)=CC1C(C(=O)OCc2coc(Cc3ccccc3)c2)C1(C)C` (stereo not given), the Potency entry in experiment [1], in experiment [2], in experiment [3], in [4], in experiment [5] and in experiment [9] was “inactive” each time. Further, the Potency in experiment [6] is 8.95 µM (active) and 6.32 µM (active); in experiment [7] it was 7.98 µM (active) and 3.55 µM (active); in [8] it was 28.2 µM (active).

Turning to `CCC(CC)Nc1c([N+](=O)[O-])cc(C)c(C)c1[N+](=O)[O-]`, the Potency result in [1], in experiment [2], in experiment [3], in experiment [4] and in experiment [5] was “inactive” throughout. Moreover, the Potency in [6] was 36.1 µM (active) and 10 µM (active); in experiment [7], 32.1 µM (active) and 25.2 µM (active); in [8] it was 28.6 µM (active) and 17.8 µM (active).

With `CCCCC(CC)COC(=O)Cl` (stereo not given), the Potency entry in experiment [1], in experiment [2], in experiment [3], in experiment [4], in [5] and in experiment [6] was “inactive” throughout. Besides, the Potency entry in experiment [7], in experiment [8], in [9] and in experiment [10] was “inactive” each time.

On to `C=C(C)C(=O)OCC1CO1` (stereo not given), for which the Potency result in experiment [1], in experiment [2], in [3], in experiment [4], in experiment [5] and in experiment [6] was “inactive” each time. In addition, the Potency result in [7], in experiment [8] and in experiment [10] was “inactive” throughout.

Regarding `CN(C)C(=O)Nc1ccc(Cl)cc1`, the Potency result in experiment [1], in [2], in experiment [3], in experiment [4], in [7] and in experiment [9] was “inactive” throughout. In addition, the Potency result in experiment [10] was “inactive”. Also, the Potency in experiment [5] is 9.86 µM (active); in experiment [6], 7.83 µM (active); in experiment [8] it was 3.93 µM (active) and 3.99 µM (active).

As to `O=[N+]([O-])c1ccc(O)c([N+](=O)[O-])c1`, the Potency entry in [1], in [2], in [3], in experiment [4], in [5] and in experiment [6] was “inactive” each time. Also, the Potency result in [8], in experiment [9] and in experiment [10] was “inactive” in each case. In experiment [7], the Potency is 63.5 µM (active) and 39.9 µM (active).

Regarding `O=P(O)(O)CCCl`, in [1], the Potency was 40.7 µM (active) and 39.8 µM (active). The Potency entry in [2], in experiment [3], in experiment [4], in experiment [5], in experiment [6] and in experiment [7] was “inactive” throughout. Besides, the Potency entry in [8] and in [10] was “inactive” each time.
